# Screens (PubChem BioAssay)
# Sm TGR inh: blocks Schistosoma mansoni thioredoxin glutathione reductase | Q962Y6 | purified TGR, DTNB reduction, TNB absorbance 405 nm | Potency, µM (titrated, usually from 114 µM), actives largely listed as inhibitors | 360,000 compounds, 3% hits | AID 485364; further: nearly all actives have a fitted effect of over 60% in size
#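 First, TGR (20 nM dispensed) and NADPH were mixed with compound. Second, a 15 min room-temperature incubation followed. Third, further NADPH and then DTNB were added to start the reaction. Finally, TNB absorbance was monitored kinetically.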
# RE007 growth inh: less growth of the S. pombe RE007 Vpr strain; AID 651644; 360,000 compounds, 0.21% hits; Potency, µM (doses to about 92.2 µM), most hits filed as inhibitors; S. pombe RE007 Vpr strain, BacTiter-Glo ATP luminescence, 24 h; active means well fitted falling curve with a large enough effect; inconclusive means small, poorly fitted or top-dose-only effect; inactive means no such curve, though single readings can be large or run the other way; further: nearly all actives have a fitted effect of over 50% in size
#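 Fission yeast strain RE007, carrying one chromosomally integrated HIV-1 vpr copy, was seeded at OD 0.01 in PMG+AL medium with 23 nL pinned compound. After 24 h at 30 °C and 99% humidity, viability was read by BacTiter-Glo luminescence.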
# LASV entry inh: Lassa virus entry inhibition; AID 540256; Potency, µM (doses to about 37.9 µM), usual class: inhibitors; Lassa virus pseudotype entry inhibition, cell reporter; 300,000 compounds, 1.2% hits; calls by dose curve; tested in HEK293 cells; further: nearly all actives have a fitted effect of over 50% in size
# FMDV inh: foot and mouth disease virus antiviral activity | FMDV antiviral cell-based qHTS | AID 1159524 | Potency, µM (titrated, usually from 57.9 µM), hits mostly inhibitors | 410,000 compounds, 1.2% hits; calls by dose curve; tested in HEK293T cells; further: read-out not given here; nearly all actives have a fitted effect of over 45% in size
# HCV inh: inhibitors of hepatitis C virus infection; AID 651820; Potency, µM (top dose mostly 41.8 µM), actives largely listed as inhibitors; Huh7.5.1 HCVcc-Cre infection, luciferase reporter, 44 h; 340,000 compounds, 3.4% hits
#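 Luciferase read-out (15 sec integration) after a 15 min room-temperature substrate step quantifies HCVcc-Cre infection. Cells, 1,000 per well, had compound added 4 h post-plating, then virus at ~0.5 moi, and were cultured 44 h.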
# Marburg entry inh: Marburg virus entry inhibition | Marburg virus pseudotyped entry inhibition, cell reporter | Potency, µM (titrated, usually from 37.8 µM), actives largely listed as inhibitors | 300,000 compounds, 1.8% hits | AID 540276; calls by dose curve; tested in HEK293 cells
# Hits are given with their value; n = inactive; u = inconclusive; x = no result shown. Hits are enriched below; roughly 7.2% of the tested compounds scored in any of these assays. Unless noted, the call rests on the fitted dose curve; in most records, active means well fitted curve in the direction sought with a large enough effect; inconclusive means small, poorly fitted or top-dose-only effect, or another doubt; inactive means no such curve, though single readings can be large; an effect the other way counts as inactive or inconclusive.
SMILES,Sm TGR inh,RE007 growth inh,LASV entry inh,FMDV inh,HCV inh,Marburg entry inh
CCCCOc1ccc(C(=O)Nc2onc3c2CCCC3)cc1,n,x,u,n,x,u
Cc1cc2c(c(=O)o1)[C@H](Cc1ccccc1)C(C#N)=C(N)O2,x,x,x,x,x,n
COC(=O)c1ccccc1NC1=C/C(=N\S(=O)(=O)c2cccs2)c2ccccc2C1=O,u,n,4.47µM,2.51µM,8.91µM,3.66µM
CC1=NN(c2nc3ccccc3[nH]2)C(=O)/C1=C/N(C)C,n,7.94µM,u,u,u,u
CCOc1ccc(CN(C)CC(O)COC(c2ccc(OC)cc2)c2ccc(OC)cc2)cc1 (configuration not stated),n,n,u,n,11.2µM,u
COCCNCCCCOc1ccc(Br)cc1C,n,n,u,n,10µM,u
COc1ccccc1NC(=O)Cc1csc(NC(=O)c2ccccc2)n1,x,n,u,u,7.08µM,n
CN(CC(=O)Nc1ccc(F)cc1)C(=O)c1cccc(S(=O)(=O)N2CCN(c3ccc(F)cc3)CC2)c1,n,n,u,u,8.91µM,u
CCN(CC)S(=O)(=O)c1cccc(-c2nnc(SCCOc3ccccc3C)o2)c1,n,n,n,n,13µM,u
O=C(O)c1cnn2c1NC(c1cccs1)CC2C(F)(F)F (configuration not stated),n,n,n,n,n,n
CCCCN(C)CCn1c(=S)[nH]c2cc(OCC)c(OCC)cc2c1=O,n,n,n,n,n,u
CC(C)c1ccc(/C=N/NC(=O)c2cccc(Cl)c2)cc1,n,n,u,n,7.1µM,u
CC(OC(=O)c1ccc2c(c1)OCO2)C(=O)NC1CCCCC1C (configuration not stated),n,n,n,n,u,u
CCN(CC)CCCNC(=O)c1ccc2nc(N3CCCCC3)sc2c1,n,x,u,n,x,u
O=C1CCCN1c1ccc(S(=O)(=O)Oc2ccc(Cl)cc2)cc1[N+](=O)[O-],n,n,u,u,u,u
CN(C)c1ccc(-c2noc(-c3ccccc3O)n2)cc1,n,n,5.8µM,n,n,u
CCOc1ccccc1CNC(=O)C(C)n1nc(C)c2c(C)n(-c3ccccc3)nc2c1=O (configuration not stated),n,n,n,u,6.3µM,u
N#C/C(=C\c1ccncc1)c1nc2ccccc2o1,n,n,n,n,n,n
NC(CSCc1cccc(Br)c1)C(=O)O (configuration not stated),39.8µM,n,x,n,n,x
CCOC(=O)CNC(c1ccccc1)c1cc(Br)ccc1NC(=O)OCC (configuration not stated),n,n,u,n,n,n
COc1ccc(CNC(=O)c2cc3cccc4c3n2CC(C)S4)cc1OC (configuration not stated),n,x,n,n,x,x
CC(=O)Nc1ccc(NCc2nnc3n2CCCCC3)cc1,n,x,n,n,x,x
COc1cc(NC(=O)COCc2cc(-c3ccc4c(c3)OCO4)on2)c(OC)cc1Cl,n,x,n,n,x,x
O=C(O)CCc1ccc(-c2ccc(Br)cc2)n1-c1cccc(O)c1,32µM,n,x,n,n,x
COc1ccc(CN2CCC(CNS(=O)(=O)c3cccc(C(F)(F)F)c3)CC2)cc1,n,n,x,n,11µM,u
SMILES,Sm TGR inh,RE007 growth inh,LASV entry inh,FMDV inh,HCV inh,Marburg entry inh
O=C(OCc1ccco1)c1ccc(S(=O)(=O)N2CCCCC2)cc1,7.1µM,n,n,n,n,n
CC1=NN(c2ccc([N+](=O)[O-])cc2)C(=O)/C1=C\N(C)C,u,6.31µM,n,n,n,n
COc1ccc(-c2nc3c4ccccc4n(CC(=O)Nc4ccc(C(C)C)cc4)c(=O)n3n2)cc1,n,x,n,n,x,x
Cc1cccc(NC(=O)CN2c3ccccc3S(=O)(=O)c3ccccc32)c1C,n,x,n,n,x,x
O=[N+]([O-])c1cccnc1N1CCCNCC1,50µM,n,n,n,n,n
CN(C)/C=N/c1ncc(C(=O)c2ccc(-c3ccccc3)cc2)s1,n,n,u,n,11.2µM,u
